# “And” between values parts separate entries of the source, which are not always exact repeats. Identical values can stand only once. Inconclusive results are not listed. A structure can be active in one record and inactive in another. The source made the active and inactive calls. How the source made its calls, unless noted: active means hit-call score of the fitted dose curve at least 0.9, where 1 is the maximum; inconclusive means response in the unintended direction; inactive means score below 0.9.
# Assays:
# [1] = CCTE_Shafer_MEA_dev_LDH: CCTE's Lactate Dehydrogenase Assay for Cytotoxicity in the Neural Network Formation Assay, Shafer Lab (AID 2284068);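 further: exposure for twelve days from plating with re-dosing on DIV 5 and 9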
# Summary of the method: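 Primary rat cortical neurons were cultured on PEI-coated MEA plates and exposed from plating through day 12, with compound renewed at medium changes on DIV 5 and 9. LDH activity was read spectrophotometrically; loss of signal versus DMSO indicates reduced viability.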
# [2] = CCTE_Shafer_MEA_dev_AB: CCTE's Alamar Blue Assay for Cytotoxicity in the Neural Network Formation Assay, Shafer Lab (AID 2284083);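 further: resazurin reduction fluorescence as viability of cultured neurons; twelve days of exposure from plating with re-dosing on DIV 5 and 9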
# Summary of the method: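 Resazurin fluorescence, relative to DMSO, gauges viability after twelve days of exposure that began at plating of rat cortical neurons (1.5 x 10^5 cells/well, 48-well MEA); treatment renewed with full medium exchange on DIV 5 and 9.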
# [3] = CCTE_Shafer_MEA_dev_mutual_information_norm: CCTE's Neural Network Formation Assay for Mutual Information Normalization, Shafer Lab (AID 2284091; active means hit-call score of the fitted dose curve at least 0.9, where 1 is the maximum; inactive means score below 0.9;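 on AC50: mutual information between electrodes summarised as area under curve across four recording days; potency is for a decrease in mutual information relative to DMSO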)
# Summary of the method: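 Shared information across electrodes, tracked on days 5, 7, 9 and 12 of network development and collapsed as trapezoidal area under the curve. Rat cortical cultures were treated continuously from plating, with treatment renewed at feeds on DIV 5 and 9; DMSO baseline, negative-direction fit.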
# [4] = CCTE_Shafer_MEA_dev_correlation_coefficient_mean: CCTE's Neural Network Formation Assay for Mean Correlation Coefficient, Shafer Lab (AID 2284093; active means hit-call score of the fitted dose curve at least 0.9, where 1 is the maximum; inactive means score below 0.9;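 on AC50: well mean pairwise spike train correlation integrated as AUC over recording days 5 to 12; potency fitted for loss of correlation relative to DMSO vehicle wells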)
# Summary of the method: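 Primary rat cortical neurons on PEI-coated 48-well MEA plates (16 electrodes/well) were exposed from plating day 0 through DIV12, with compound renewed at DIV5 and 9. Pairwise spike correlations were averaged per well; trapezoidal AUC across DIV5, 7, 9, 12.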
# [5] = UKN2_HCS_IMR90_neural_migration: University of Konstanz (UKN) Leist Lab Neural Crest Cell Migration Assay in human induced IMR90 Pluripotent Stem Cells (UKN2) (AID 2284204; active means hit-call score of the fitted dose curve at least 0.9, where 1 is the maximum; inactive means score below 0.9); settings: actives raise or lower the signal
# Summary of the method: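 High-content imaging of calcein-AM and Hoechst stained cells quantifies migration into a stopper-defined gap after 24 h compound exposure. Neural crest cells from IMR90 iPSC migrated 24 h in EGF/FGF N2-S medium before dosing; DMSO baseline.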
# [6] = CCTE_Shafer_MEA_acute_LDH: CCTE's Lactate Dehydrogenase Assay for Cytotoxicity in the Neural Acute Assay, Shafer Lab (AID 2284086);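 further: active means LDH release rises above DMSO vehicle level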
# Summary of the method: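 Medium collected from MEA wells of primary rat cortical cultures (DIV 13 or 15) immediately after 40 min chemical exposure is assayed spectrophotometrically for lactate dehydrogenase activity. Endpoint fitted in positive direction versus DMSO.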
# [7] = UKN5_HCS_SBAD2_cell_viability: Viability Assessment in the University of Konstanz (UKN) Leist Lab Neurite Outgrowth Assay in human iPSC-derived immature Dorsal Root Ganglia Neurons (UKN5) (AID 2284056; active means hit-call score of the fitted dose curve at least 0.9, where 1 is the maximum; inactive means score below 0.9)
# Summary of the method: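 iPSC-derived immature peripheral neurons (SBAD2) seeded on Matrigel with CHIR99021, SU5402 and DAPT, dosed 1 h later for 24 h. Viability from Hoechst H-33342 and calcein-AM live staining, high-content imaging; bidirectional fit versus DMSO.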
# [8] = UKN5_HCS_SBAD2_neurite_outgrowth: University of Konstanz (UKN) Leist Lab Neurite Outgrowth Assay in human iPSC-derived immature Dorsal Root Ganglia Neurons (UKN5) (AID 2284070; active means hit-call score of the fitted dose curve at least 0.9, where 1 is the maximum; inactive means score below 0.9); settings: actives raise or lower the signal
# Summary of the method: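 Thaw, seed on Matrigel (100.000 cells/cm2), dose 1 h later; at 23 h live-stain with H-33342 and calcein-AM for 60 min; image at 24 h. Neurite area fitted bidirectionally vs DMSO.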
# [9] = CCTE_Shafer_MEA_acute_AB: CCTE's Alamar Blue Assay for Cytotoxicity in the Neural Acute Assay, Shafer Lab (AID 2284069);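 further: active compounds lower the viability signal compared with DMSO wells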
# Summary of the method: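 Resazurin reduction (CellTiter Blue, 1:6 in fresh medium) read at ex 544/em 590 nm marks viability loss relative to DMSO. Cells: primary rat cortical neuron networks on microelectrode arrays, treated after baseline recording at 13 or 15 days in vitro.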
# DIO3 (gene 1735) = experiment: CCTE_GLTED_hDIO3: CCTE's human Deiodinase 3 (DIO3) Inhibition Assay, Great Lakes Toxicology and Ecology Division (GLTED) Lab (AID 2284055);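 on AC50: potency is for inhibition seen as loss of released iodide signal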
# Method: CCTE_GLTED_hDIO3 is a cell-free, single-readout assay designed to test the inhibitory activity of chemicals toward human iodothyronine Deiodinase type 3 (DIO3) enzyme. Enzyme is incubated in presence of test chemical for 3 hours during which uninhibited enzyme liberates free iodide from substrate. Free iodide is measured in a second step using the Sandell-Kolthoff method.CCTE_GLTED_hDIO3 is the assay component measured from the CCTE_GLTED_hDIO3 assay. It is designed to make measurements of enzyme activity, a form of enzyme reporter, as detected with absorbance signals by spectrophotometry.Data from the assay component CCTE_GLTED_hDIO3 was analyzed into 1 assay endpoint. This assay endpoint, CCTE_GLTED_hDIO3, was analyzed in the positive analysis fitting direction relative to DMSO as the negative control and baseline of activity. Using a type of enzyme reporter, loss-of-signal activity can be used to understand changes in the enzymatic activity as they relate to the gene DIO3. Furthermore, this assay endpoint can be referred to as a primary readout, because the performed assay has only produced 1 assay endpoint. To generalize the intended target to other relatable targets, this assay endpoint is annotated to the 'deiodinase' intended target family, where the subfamily is 'deiodinase Type 3'.
# […] assay, developed at Great Lakes Toxicology and Ecology Division (GLTED) within the EPA's Center for Computational Toxicology and Exposure (CCTE), is designed to test the chemicals' ability to inhibit DIO3. Assay uses human deiodinase type 3 (DIO3) enzyme produced with adenovirus expression system. Assay is based on iodide release measured by the Sandell-Kolthoff method and is run in 96-well plate format with assay plates run in triplicate (n=3). The method used for the deiodinase assay was largely based on Renko et al. (2012, 2015). These works describe the utilization of the SK reaction to measure deiodinase-liberated iodide in a 96-well-plate format. The SK reaction is based on the reduction of the yellow-colored cerium IV to the non-colored cerium III by arsenic, with the rate of this reaction increased in the presence of iodide in a concentration-dependent manner (Sandell and Kolthoff, 1937). Iodinated test chemicals can interfere as competitive inhibitors, or if the stock chemical has contaminating free-iodide present. Other chemicals, e.g.: nitrite, iron, and thiocyanate can interfere with the Sandell-Kolthoff reaction (see Sandell and Kolthoff, 1937).
smiles,measurement,setting,value
CCOP(=S)(OCC)SCSCC,AC50,[1],33.7 µM (active)
same,outcome,[1],inactive
same,AC50,[2],68.9 µM (active)
same,outcome,[2],inactive
same,AC50,[3],4.04 µM (active)
same,outcome,[3],inactive
same,AC50,[4],74.5 µM (active) and 13 µM (active)
same,outcome,[5],inactive
CC(C)(C)c1ccccc1OP(=O)(Oc1ccccc1)Oc1ccccc1,AC50,[1],15.5 µM (active) and 26 µM (active)
same,AC50,[2],15 µM (active)
same,outcome,[2],inactive
same,outcome,[6],inactive
same,outcome,[3],inactive
same,AC50,[4],24.4 µM (active)
same,outcome,[4],inactive
O=S1(=O)OCC2C(CO1)C1(Cl)C(Cl)=C(Cl)C2(Cl)C1(Cl)Cl (centres undefined),outcome,[7],inactive
same,outcome,[8],inactive
O=S(=O)(c1ccc(O)cc1)c1ccc(O)cc1,outcome,[1],inactive
same,outcome,[2],inactive
same,outcome,[3],inactive
same,outcome,[4],inactive
O=C(O)C1C(C(=O)O)C2(Cl)C(Cl)=C(Cl)C1(Cl)C2(Cl)Cl (centres undefined),outcome,[1],inactive
same,outcome,[9],inactive
same,outcome,[3],inactive
same,outcome,[4],inactive
O=C(O)C(F)(F)C(F)(F)C(=O)O,outcome,[1],inactive
same,outcome,[2],inactive
same,outcome,[3],inactive
same,AC50,[4],1.81 µM (active)
C=CC(=O)OCC(F)(F)C(F)F,AC50,DIO3 (gene 1735),52.4 µM (active)
same,AC50,[1],8.15 µM (active)
same,AC50,[2],20.7 µM (active)
same,AC50,[3],5.12 µM (active)
same,AC50,[4],11.3 µM (active)
ClC1=C(Cl)C2(Cl)C3C(Cl)C(Cl)CC3C1(Cl)C2(Cl)Cl (centres undefined),AC50,[1],7.62 µM (active)
same,outcome,[9],inactive
same,AC50,[2],7.42 µM (active)
same,outcome,[6],inactive
same,AC50,[3],7.75 µM (active)
same,AC50,[4],7.71 µM (active)
CCC1(c2ccccc2)C(=O)N=C(O)NC1=O (centres undefined),outcome,[1],inactive
same,outcome,[9],inactive
same,outcome,[2],inactive
same,outcome,[3],inactive
same,outcome,[4],inactive
COC(=O)C(F)(F)C(F)(F)OC(F)(C(F)(F)F)C(F)(F)OC(F)=C(F)F (centres undefined),AC50,DIO3 (gene 1735),3.1 µM (active)
CCCCCCCc1ccc(O)cc1,AC50,DIO3 (gene 1735),81.2 µM (active)
O=P(Oc1ccccc1)(Oc1ccccc1)Oc1ccccc1,outcome,[1],inactive
same,outcome,[2],inactive
same,outcome,[3],inactive
same,outcome,[4],inactive
CCOc1ccc(C(C)(C)COCc2cccc(Oc3ccccc3)c2)cc1,AC50,[1],15.2 µM (active)
same,AC50,[2],1.98 µM (active)
same,AC50,[3],3.09 µM (active)
same,AC50,[4],10 µM (active)
O=c1ssc(Cl)c1Cl,AC50,DIO3 (gene 1735),3.57 µM (active)
CCNc1nc(Cl)nc(NC(C)(C)C)n1,AC50,DIO3 (gene 1735),11.4 µM (active)
CC1(C)CN=C(NN=C(/C=C/c2ccc(C(F)(F)F)cc2)/C=C/c2ccc(C(F)(F)F)cc2)NC1,outcome,DIO3 (gene 1735),inactive
CCCCC(CC)COP(=O)(Oc1ccccc1)Oc1ccccc1 (centres undefined),AC50,[1],6.12 µM (active)
same,outcome,[2],inactive
same,outcome,[6],inactive
same,outcome,[3],inactive
same,outcome,[4],inactive
OCC(F)(F)OC(F)(F)C(F)(F)OC(F)(F)C(F)(F)OC(F)(F)F,outcome,[1],inactive
same,outcome,[2],inactive
same,outcome,[3],inactive
same,outcome,[4],inactive
O=S(=O)(F)C(F)(F)C(F)(F)C(F)(F)C(F)(F)C(F)(F)C(F)(F)C(F)(F)C(F)(F)F,AC50,DIO3 (gene 1735),28.4 µM (active)
CCCCC(CC)COC(=O)c1c(Br)c(Br)c(Br)c(Br)c1C(=O)OCC(CC)CCCC (centres undefined),outcome,[1],inactive
same,AC50,[2],0.0248 µM (active)
same,outcome,[3],inactive
same,outcome,[4],inactive
O=C(O)C(F)(OC(F)(F)C(F)(F)C(F)(F)F)C(F)(F)F (centres undefined),outcome,[5],inactive
CO/N=C(/C(=O)OC)c1ccccc1COc1ccccc1C,outcome,[5],inactive
